SMILES strings stand for the structures. Values without a mark were called inactive. Inconclusive results are not listed. Activity calls are given as the source filed them.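 The calls were made as follows, unless noted: active = viability increase at or above a cutoff of the median across tested compounds plus 3 SD (cut at about 8.5% in these data, passing the limit was not always enough); inconclusive = some gains above the cutoff, reason not given; inactive = the rest.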

A short description of one test: doxorubicin toxicity protection in MRP-1 cells – H69AR cells, CellTiter-Glo, duplicate, MRP-1 activator project, pilot screen (AID 807).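 Also: compound pretreatment 18-22 h then 72 h combined with doxorubicin; 0% = doxorubicin alone and 100% = vehicle without doxorubicin.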 The conditions noted are these: H69AR viability with doxorubicin, CellTiter-Glo luminescence; at 10 µM; active compounds read high. (In general: In ATP-based viability assays light output follows the ATP content of the culture.)
On to `CSc1ccc(S(=O)(=O)N2CCN(Cc3ccc4c(c3)OCO4)CC2)cc1`, for which the viability increase is -4.46%.
As for `Cc1ccc(F)c(NC(=O)C2CCCCC2C(=O)O)c1` (stereo not drawn), the viability increase was -2.22%.
On to `CC(=O)c1sc(NC(=O)c2ccco2)nc1-c1ccccc1`, for which the viability increase is -1.39%.
Still for that read-out and setting: as for `CCn1c(C(C)NC(=O)Cc2ccccc2)nc2ccccc21` (stereo not drawn), the figure is -1.21%; as for `CCOC(=O)N1CCN(C(=O)Cn2ncc3ccccc32)CC1`, -1.62%.
Same read-out and setting: as for `CCCCCn1c(CNC(=O)CCC)nc2ccccc21`, the figure is -2.97%; as for `COc1ccc(-n2ncc3c(N4CCCCC4)ncnc32)cc1`, -3.57%; as for `O=C(c1cccc(S(=O)(=O)N2CCCC2)c1)c1cccc(S(=O)(=O)N2CCCC2)c1`, -1.22%.
For the molecule `CC(C)Cc1nnc(NC(=O)CCN2C(=O)c3ccccc3C2=O)s1`, the viability increase was 0.42%.
`Cc1cc(C)c(S(=O)(=O)N2CCN(CCO)CC2)c(C)c1`: the viability increase is 0.8%.
Same read-out and setting: as for `CCOC(=O)c1nn(-c2ccc3c(c2)CCN3C(C)=O)cc1O`, the figure is -1.4%; as for `CCN1CCN(C(c2ccccc2)c2sc3nc(C)nn3c2O)CC1` (stereo not drawn), -1.49%; as for `Cc1ccc(O)c(-c2cc(C(F)(F)C(F)F)nc(-c3ccccc3)n2)c1`, -5.33%.
Same read-out and setting: the figure for `COc1ccc(CN2CCCCC2C(=O)Nc2ccc(OC)c(OC)c2)cc1OC` (stereo not drawn) is -1.88%; for `CCC(Sc1nncn1C)C(=O)Nc1nnc(-c2ccccc2Cl)s1` (stereo not drawn) it is -0.85%; for `COc1ccc(S(=O)(=O)NCC2CCC(C(=O)N3CCC4(CC3)OCCO4)CC2)cc1` (stereo not drawn) it is -1.38%.
Still for that read-out and setting: the figure for `NC(=O)c1ccsc1NC(=O)c1ccco1` is -1.54%; for `Cc1c(NC(=O)c2ccc3c(c2)OCO3)c(=O)n(-c2ccccc2)n1C` it is -0.33%; for `CCN1CCCC1CNC(=O)c1cc2c(-c3ccc(Cl)cc3)nn(C)c2s1` (stereo not drawn) it is -8.33%.
Turning to `COc1cc(OC)c(Nc2cc(C)nc3nc(C)nn23)cc1Cl`, the viability increase was -1.47%.
On the same count and under the same terms, as for `O=C(O)COc1ccc2c(c1)OCCO2`, the figure is 0.55%; as for `COc1cc2c(C(=O)NCc3ccccn3)cn(CC(C)C)c(=O)c2cc1OC`, -3.77%; as for `COc1cccc(N(CC(=O)Nc2cccc(F)c2)S(C)(=O)=O)c1`, -1.38%.
`O=C(C1CCN(S(=O)(=O)c2cccc3cccnc23)CC1)N1CCN(C2CCCC2)CC1`: the viability increase is -1.82%.
The same measure, in the same setting: as for `CCC(=O)N1C(C(=O)O)CSC1c1ccc(OC)cc1` (stereo not drawn), the figure is -0.61%; as for `c1ccc(OCCSc2ncnc3nc[nH]c23)cc1`, -0.26%; as for `Cc1onc(-c2ccccc2Cl)c1C(=O)NCc1ccc2c(c1)cc(C)n2C`, -3.02%.
Same read-out and setting: as for `CN(C)c1nc(Oc2ccc(C(=O)OCC(=O)Nc3ccccc3)cc2)nc(N(C)C)n1`, the figure is -3.31%.
On the same count and under the same terms, the figure for `Cc1c(/C=N/n2cnnc2)c2ccccc2n1C` is -1.49%; for `CCOC(=O)CSc1ccc2nnc(-c3ccccc3)n2n1` it is -0.81%; for `O=C(Oc1ccccc1)N1CCN(c2ccc(F)cc2)CC1` it is 1.92%.
As for `Cc1cc(Nc2cccc(C)c2C)n2nc(C)nc2n1`, the viability increase was -1.13%.
On the same count and under the same terms, the figure for `COc1ccc(N=C2SC(C(=O)O)CC(=O)N2C)cc1` (stereo not drawn) is -0.87%; for `CC(CCc1ccccc1)C(=O)NO` (stereo not drawn) it is -3.84%.
On the same count and under the same terms, the figure for `Cc1cc(=O)[nH]c(SCc2cc(Cl)ccc2OC(F)F)n1` is -1.54%; for `COc1ccc(OC)c(S(=O)(=O)n2nc(-c3ccccc3)cc2N)c1` it is -2.02%; for `O=C(NCc1cn2ccccc2n1)c1ccc(Br)o1` it is -1.31%.
The same measure, in the same setting: as for `COc1ccc(N2CCN(C(=O)c3ccc(CS(=O)(=O)c4ccc(OC)cc4)o3)CC2)cc1`, the figure is -1.85%.
With `COc1ccc(OC)c(NC(=O)CSc2nnc(Cn3c(=O)sc4ccccc43)n2C)c1`, the viability increase was -2.91%.

The next test in a line: viability of HCT116 without oncogenic beta-catenin – human colon tumor cells, pilot screen (AID 823;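 active = cell viability at or below a set limit in both duplicate runs, the limit being the all-compound median minus 4 SD, cut at about 23% in these data, passing the limit was not always enough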;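 also: 0% = wells killed by 20 µM Hyamine and 100% = untreated DMSO cell wells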). Conditions: HCT116 beta-catenin knockout viability, CellTiter-Glo, 60 h; at 10 µM; active compounds read low.
In general, viability refers to a read-out of living cells in per cent, often relative to untreated cells. Turning to `CSc1ccc(S(=O)(=O)N2CCN(Cc3ccc4c(c3)OCO4)CC2)cc1`, the viability was 88.1%.
The same measure, in the same setting: as for `Cc1ccc(F)c(NC(=O)C2CCCCC2C(=O)O)c1` (stereo not drawn), the figure is 90.7%; as for `CC(=O)c1sc(NC(=O)c2ccco2)nc1-c1ccccc1`, 103%; as for `CCn1c(C(C)NC(=O)Cc2ccccc2)nc2ccccc21` (stereo not drawn), 99.6%.
Turning to `CCOC(=O)N1CCN(C(=O)Cn2ncc3ccccc32)CC1`, the viability is 105%.
As to `CCCCCn1c(CNC(=O)CCC)nc2ccccc21`, the viability is 101%.
For the molecule `COc1ccc(-n2ncc3c(N4CCCCC4)ncnc32)cc1`, the viability is 67.8%.
The same measure, in the same setting: the figure for `O=C(c1cccc(S(=O)(=O)N2CCCC2)c1)c1cccc(S(=O)(=O)N2CCCC2)c1` is 60.7%; for `CC(C)Cc1nnc(NC(=O)CCN2C(=O)c3ccccc3C2=O)s1` it is 106%.
Same read-out and setting: as for `Cc1cc(C)c(S(=O)(=O)N2CCN(CCO)CC2)c(C)c1`, the figure is 108%.
Still for that read-out and setting: as for `CCOC(=O)c1nn(-c2ccc3c(c2)CCN3C(C)=O)cc1O`, the figure is 101%; as for `CCN1CCN(C(c2ccccc2)c2sc3nc(C)nn3c2O)CC1` (stereo not drawn), 102%; as for `Cc1ccc(O)c(-c2cc(C(F)(F)C(F)F)nc(-c3ccccc3)n2)c1`, 66.7%.
On to `COc1ccc(CN2CCCCC2C(=O)Nc2ccc(OC)c(OC)c2)cc1OC` (stereo not drawn), for which the viability was 95.8%.
On the same count and under the same terms, the figure for `CCC(Sc1nncn1C)C(=O)Nc1nnc(-c2ccccc2Cl)s1` (stereo not drawn) is 103%; for `COc1ccc(S(=O)(=O)NCC2CCC(C(=O)N3CCC4(CC3)OCCO4)CC2)cc1` (stereo not drawn) it is 94.2%.
For `NC(=O)c1ccsc1NC(=O)c1ccco1`, the viability was 102%.
Still for that read-out and setting: the figure for `Cc1c(NC(=O)c2ccc3c(c2)OCO3)c(=O)n(-c2ccccc2)n1C` is 104%; for `CCN1CCCC1CNC(=O)c1cc2c(-c3ccc(Cl)cc3)nn(C)c2s1` (stereo not drawn) it is 2.03% (active).
In the case of `COc1cc(OC)c(Nc2cc(C)nc3nc(C)nn23)cc1Cl`, the viability was 106%.
On the same count and under the same terms, as for `O=C(O)COc1ccc2c(c1)OCCO2`, the figure is 99.2%; as for `COc1cc2c(C(=O)NCc3ccccn3)cn(CC(C)C)c(=O)c2cc1OC`, 104%.
Same read-out and setting: as for `COc1cccc(N(CC(=O)Nc2cccc(F)c2)S(C)(=O)=O)c1`, the figure is 91.1%; as for `O=C(C1CCN(S(=O)(=O)c2cccc3cccnc23)CC1)N1CCN(C2CCCC2)CC1`, 94.3%; as for `CCC(=O)N1C(C(=O)O)CSC1c1ccc(OC)cc1` (stereo not drawn), 98.1%.
The same measure, in the same setting: as for `c1ccc(OCCSc2ncnc3nc[nH]c23)cc1`, the figure is 93.3%; as for `Cc1onc(-c2ccccc2Cl)c1C(=O)NCc1ccc2c(c1)cc(C)n2C`, 95.5%.
In the case of `CN(C)c1nc(Oc2ccc(C(=O)OCC(=O)Nc3ccccc3)cc2)nc(N(C)C)n1`, the viability is 95.6%.
On the same count and under the same terms, as for `Cc1c(/C=N/n2cnnc2)c2ccccc2n1C`, the figure is 98.7%; as for `CCOC(=O)CSc1ccc2nnc(-c3ccccc3)n2n1`, 108%.
Turning to `O=C(Oc1ccccc1)N1CCN(c2ccc(F)cc2)CC1`, the viability is 95.8%.
Same read-out and setting: as for `Cc1cc(Nc2cccc(C)c2C)n2nc(C)nc2n1`, the figure is 102%; as for `COc1ccc(N=C2SC(C(=O)O)CC(=O)N2C)cc1` (stereo not drawn), 98.1%; as for `CC(CCc1ccccc1)C(=O)NO` (stereo not drawn), 95.6%.
Still for that read-out and setting: the figure for `Cc1cc(=O)[nH]c(SCc2cc(Cl)ccc2OC(F)F)n1` is 98.2%; for `COc1ccc(OC)c(S(=O)(=O)n2nc(-c3ccccc3)cc2N)c1` it is 104%.
The same measure, in the same setting: the figure for `O=C(NCc1cn2ccccc2n1)c1ccc(Br)o1` is 96.5%; for `COc1ccc(N2CCN(C(=O)c3ccc(CS(=O)(=O)c4ccc(OC)cc4)o3)CC2)cc1` it is 92.1%; for `COc1ccc(OC)c(NC(=O)CSc2nnc(Cn3c(=O)sc4ccccc43)n2C)c1` it is 94.3%.

The values are drawn from PubChem BioAssay.
